According to PubChem BioAssay AID2551 (National Center for Advancing Translational Sciences (NCATS), 2010):
Screen size: about 310,000 compounds; about 17,000 (5.5%) were called active. About 11% were inconclusive and are not listed. Calls follow the shape of the dose curve; as a rule, active = well fitted inhibition curve with a large enough effect; inconclusive = small, poorly fitted or top-dose-only effect, or effect the other way; inactive = no such curve, though single readings can be large or run the other way. The list comes from a sample in which actives are over-represented; it also holds similar structures and randomly drawn compounds.

Target: Nuclear receptor ROR-gamma (Mus musculus) (UniProt P51450)
Sequence (P51450 whole entry, looked up): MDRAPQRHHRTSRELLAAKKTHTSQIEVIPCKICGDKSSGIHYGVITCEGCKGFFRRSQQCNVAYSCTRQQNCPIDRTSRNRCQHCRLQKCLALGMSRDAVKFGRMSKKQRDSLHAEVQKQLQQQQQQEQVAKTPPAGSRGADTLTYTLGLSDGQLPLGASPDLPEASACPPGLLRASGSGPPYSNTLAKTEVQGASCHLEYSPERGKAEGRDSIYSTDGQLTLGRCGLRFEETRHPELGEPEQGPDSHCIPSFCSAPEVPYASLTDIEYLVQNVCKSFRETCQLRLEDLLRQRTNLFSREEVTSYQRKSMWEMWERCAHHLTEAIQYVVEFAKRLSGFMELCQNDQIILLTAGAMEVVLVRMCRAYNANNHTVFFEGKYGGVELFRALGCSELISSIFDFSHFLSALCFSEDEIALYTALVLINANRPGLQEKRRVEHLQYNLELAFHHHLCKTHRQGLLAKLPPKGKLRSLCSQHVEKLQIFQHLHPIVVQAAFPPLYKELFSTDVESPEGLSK
Assay: qHTS for inhibitors of ROR gamma transcriptional activity; also: nearly all actives have a fitted effect of over 60% in size
Details: Drosophila S2 Gal4-RORgamma UAS-luciferase reporter, 20 h; series mostly up to 53.6 µM; activity change, negative = inhibition: at the top concentration
Summary of the method: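 Stably transfected Drosophila Schneider cells are the test system, with ROR gamma fused to Gal4 and luciferase under UAS control; luminescence is read after 20 hr of 700 uM copper sulfate induction at ambient temperature.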
% is scaled to controls: 0 for no effect and ±100 for the full control effect; potency is read from the fitted curve at half-maximal effect.

Structure (SMILES) | activity change, negative = inhibition | Potency
Cc1cc(-c2csc(N)n2)c(C)n1Cc1ccccc1 | 13.5% (inactive) | –
O=S(=O)(NCc1ccccn1)c1ccc(Br)s1 | – | 8.91 µM (active)
C/C(=N\NC(=S)NC1CCCCC1)c1ccc(C)o1 | – | 0.631 µM (active)
Cc1cc(C)c2c(-c3ccc(F)cc3)c(C#N)c(=O)n(C)c2n1 | -20% (inactive) | –
CCOc1cc(NC(=O)c2ccccc2C(=O)O)c(OCC)cc1NC(=O)c1ccccc1F | 19.6% [at 1.91 µM] (inactive) | –
COc1cc(C2C(C(=O)c3ccco3)=C(O)C(=O)N2c2cc(C)on2)ccc1OCc1ccccc1 (centres undefined) | 2.05% (inactive) | –
CCC(C)Sc1nc2c(cnn2-c2ccc(F)cc2)c(=O)[nH]1 (centres undefined) | -3.01% (inactive) | –
COCCn1c(=S)[nH]c2cc(C(=O)NCCc3ccc(OC)c(OC)c3)ccc2c1=O | -10.7% (inactive) | –
CCOC(=O)CCCN1CC(O)=C(c2nc3ccccc3s2)C1=N | 20.7% (inactive) | –
CCc1ccc(NC2Nc3cc(C)nn3S2)cc1 (centres undefined) | – | 1.58 µM (active)
CC(C)(C)c1ccc(C(CC(=O)O)NS(=O)(=O)Cc2ccccc2)cc1 (centres undefined) | 14.4% (inactive) | –
CC(=O)NCCC(=O)Nc1cc(S(=O)(=O)N2CCOCC2)ccc1N1CCOCC1 | 32.6% (inactive) | –
CN1/C(=C\C(=O)c2cccnc2Cl)C(C)(C)c2ccccc21 | 33.5% (inactive) | –
COc1cc2c(cc1OC)CN(C(=O)c1cc(S(=O)(=O)N3CCCCC3)ccc1Cl)CC2 | 26.2% (inactive) | –
CCOc1ccc(-n2c(SCC(=O)OC)nc3sc4c(c3c2=O)CCN(C)C4)cc1 | 2.83% (inactive) | –
COc1ccc(Sc2nc(-c3ccccc3)ncc2OC)cc1 | 3.03% (inactive) | –
COc1ccc(-n2c(C)cc(C(=O)CSc3nnc(-c4cccs4)o3)c2C)cc1 | -33.4% (inactive) | –
Cc1ccnc(NS(=O)(=O)c2ccc(NC(=O)c3oc4ccccc4c3C)cc2)n1 | 44.6% (inactive) | –
O=C1CCCC2=C1C(c1ccccc1)n1c(s/c(=C/c3cccc(F)c3)c1=O)=N2 (centres undefined) | 1.43% (inactive) | –
O=C(Nc1nnc(-c2ccco2)o1)c1ccc(S(=O)(=O)N2CCOCC2)cc1 | – | 1.78 µM (active)
CCOC(=O)C1=C(C)NC(=O)NC1c1ccccc1 (centres undefined) | -31.6% (inactive) | –
CCc1ccc(OCC(O)CN2CCN(CCO)CC2)cc1 (centres undefined) | 6.29% (inactive) | –

Structure (SMILES) | activity change, negative = inhibition | Potency
COc1ccc(-n2c(=O)[nH]c3cc(C(=O)NCCc4ccc(OC)c(OC)c4)ccc3c2=O)c(OC)c1 | 27.9% (inactive) | –
Oc1ccccc1C=NC1CCCCC1N=Cc1ccccc1O (centres undefined) | -38.2% (inactive) | –
CCOC(=O)c1ccc(N2C(=O)CC(N(C)Cc3ccccc3)C2=O)cc1 (centres undefined) | -15.7% (inactive) | –
CCN(CC(=O)Nc1ccc2c(c1)OCO2)S(=O)(=O)c1ccccc1 | 4.13% (inactive) | –
O=C(C[C@H]1C(=O)N(c2ccc(F)c(F)c2)C[C@@H]1Cc1ccccc1)Nc1ccccc1 | 44.7% (inactive) | –
O=C(CN1C(=O)C2C3CCC(C3)C2C1=O)Oc1ccc2ccccc2c1 (centres undefined) | -7.76% (inactive) | –
Cc1coc2c1c(C)cc1oc(=O)c(CC(=O)NCC(=O)N[C@H](C(=O)O)C(C)C)c(C)c12 | -3.21% (inactive) | –
Cc1ccccc1NC(=O)CCOc1ccccc1 | 18.4% (inactive) | –
Fc1ccccc1Cn1cnc(NC(=S)NCCc2ccccc2)n1 | 12.5% (inactive) | –
O=S(=O)(Nc1ccccc1Cl)c1cccc2nsnc12 | -0.764% (inactive) | –
CCCC(=O)N1CCN(c2nnc(-c3ccc(C)cc3)c3ccccc23)CC1 | -3% (inactive) | –
CSCc1cc(N(C)C)nc(SCc2ccc(Cl)cc2Cl)n1 | – | 8.91 µM (active)
CC(C)(C)C(=O)Cn1c(NCCO)nc2ccccc21 | 20.4% (inactive) | –
Cc1ccc(S(=O)(=O)N(CC(O)CN2C(=O)NC(C)(C)C2=O)c2cccc([N+](=O)[O-])c2)cc1 (centres undefined) | 0.382% (inactive) | –
Cc1c(CCC(=O)N[C@@H](CC(C)C)C(=O)O)c(=O)oc2c(C)c3oc4c(c3cc12)CCCC4 | -39.1% (inactive) | –
Cc1nnnn1/C(=C\c1ccccc1)C(=O)OCC(=O)N1CC2(C)CC1CC(C)(C)C2 (centres undefined) | – | 5.01 µM (active)
O=C(NC(=S)N1CCc2ccccc21)c1ccco1 | – | 1.41 µM (active)
O=C(NCCS(=O)(=O)N1CCN(c2ccccc2F)CC1)c1ccc(Br)o1 | 14.8% (inactive) | –
C=C1C(=O)C23C(O)C1CCC2[C@]12COC3(O)C(O)C1C(C)(C)CC[C@H]2O (some centres undefined) | – | 0.708 µM (active)
COc1cc(/C=N/NC(=O)c2ccc(N3CCCC3=O)cc2)ccc1O | 17% (inactive) | –
CC(=O)Nc1cccc(OCC(=O)/C=C2\N(C)c3ccccc3C2(C)C)c1 | – | 7.08 µM (active)
CCOC(=O)c1c(NC(=O)c2ccc(Br)o2)sc2c1CCCC2 | -18.3% (inactive) | –

Structure (SMILES) | activity change, negative = inhibition | Potency
O=C(N/N=C/c1ccccn1)c1cccnc1 | -45.9% (inactive) | –
O=C(NNC(=O)c1ccco1)Nc1ccccc1 | 6.3% (inactive) | –
COc1ccc(/C=C/NC(=O)c2ccc(OC)cc2)cc1 | -26.7% [at 10 µM] (inactive) | –
S=C(NCCc1ccccc1)NCC1CCCO1 (centres undefined) | – | 12.6 µM (active)
CCC(=O)c1cn(CCOc2ccccc2OC)c2ccccc12 | -12.4% [at 1.91 µM] (inactive) | –
O=C(Nc1ccncc1)c1ccc(Cl)c([N+](=O)[O-])c1 | -5.13% (inactive) | –
Cc1cc(C)c2c(n1)nn1c(-n3ccnc3)cc(C)nc21 | – | 10 µM (active)
CC1(C)OC2CC3C4CCC5=CC(=O)CCC5(C)C4(F)C(O)CC3(C)[C@]2(C(=O)CCl)O1 (some centres undefined) | – | 10 µM (active)
NS(=O)(=O)c1ccc(NC(=S)NC(=O)c2cccc(Br)c2)cc1 | – | 11.2 µM (active)
CCOC(=O)c1cc(S(=O)(=O)NCCc2ccc(OC)c(OC)c2)cn1C | 1.39% (inactive) | –
O=C(Nc1cccc(NC(=O)c2cccc(F)c2)c1)c1ccccc1 | 5.17% (inactive) | –
O=C(O)c1ccc(/C=N/NC(=O)c2ccc(Br)cc2)cc1 | -14.5% (inactive) | –
FC(F)(F)c1ccc(-n2cn[nH]c2=S)cc1 | – | 10 µM (active)
C/C(=N\NC(=O)NC1CCCCC1)c1ccc(OC(F)F)cc1OC(F)F | -26.9% (inactive) | –
O=C(Nc1c2c(nn1-c1cccc(Cl)c1)CS(=O)(=O)C2)c1cccs1 | -10.5% (inactive) | –
O=C(COC(=O)c1ccc(F)cc1)Nc1nc2ccc([N+](=O)[O-])cc2s1 | -1.04% (inactive) | –
CCn1c(SCC(=O)Nc2ccc(Br)cc2)nc2sc3c(c2c1=O)CCN(C)C3 | 39% (inactive) | –
Oc1ccc2ccccc2c1N=Nc1nccs1 | – | 1.26 µM (active)
CCCc1cc(C(=O)N2CCCC(CO)(CCCc3ccccc3)C2)n(C)n1 (centres undefined) | 44.2% (inactive) | –
Cc1ccc2c(c1)N(S(=O)(=O)c1cc(-c3cc(C)no3)ccc1C)CCO2 | -5.72% (inactive) | –
COC(=O)c1oc2ccc(Br)cc2c1NC(C)=O | -12.5% (inactive) | –
CCC1C(=O)NCCN1C(=O)c1ccc2nc(Cc3ccc(OC)cc3)oc2c1 (centres undefined) | 19.5% (inactive) | –

Structure (SMILES) | activity change, negative = inhibition | Potency
CCc1nnc(NC(=O)CSCc2cc(=O)n3cc(C)sc3n2)s1 | 1.38% (inactive) | –
COc1cccc(/C=C2\Sc3ccc(C(=O)NCC4CCCO4)cc3N(C)C2=O)c1 (centres undefined) | 7.44% (inactive) | –
CCN(CC)S(=O)(=O)c1ccc(NC(=O)c2cnc(C)cn2)cc1 | 3.56% (inactive) | –
O=C1N=C(N2CCc3ccccc3C2)S/C1=C\c1ccc(O)cc1 | – | 1.12 µM (active)
CCOC(=O)N1CCN(C(=O)COc2ccc(Cl)cc2C)CC1 | -1.24% (inactive) | –
Cc1cc(C)nc(N/N=C/c2c(CO)cnc(C)c2O)n1 | -28.5% (inactive) | –
CCCc1cc(=O)oc2cc(OCC(=O)Nc3ccc(CN4CCOCC4)cc3)c(Cl)cc12 | -1.12% (inactive) | –
CC(=O)c1cccc(NC(=S)N2CCN(S(C)(=O)=O)CC2)c1 | -0.8% (inactive) | –
COc1ccc(N2CC(C(=O)N[C@@H](C)C(=O)N3CCCCC3)CC2=O)cc1 (some centres undefined) | -8.28% (inactive) | –
CC1=CC(C)(C)Nc2ccc(OC(=O)CN3C(=O)C4CCCCC4C3=O)cc21 (centres undefined) | – | 4.47 µM (active)
O=C(NC(=O)c1ccccc1)Nc1ccccc1O | – | 7.08 µM (active)
Nc1nonc1-n1nnc(C(=O)N/N=C/C2CCCCC2)c1-c1ccccc1 | -30.9% (inactive) | –
COc1ccc(C(=O)c2c(C)c(CCC#N)n3ccccc23)c(OC)c1 | 3.97% (inactive) | –
CCOc1ccc(NC(=O)C2CCN(C(=O)N3CCOc4ccccc43)CC2)cc1 | 20.2% (inactive) | –
COc1ccc(-c2nc(CS(=O)CC(=O)NCc3ccccc3)c(C)o2)cc1OC (centres undefined) | 3.74% (inactive) | –
Nc1nnn(CC(=O)N/N=C/c2ccc(O)cc2)n1 | -0.319% (inactive) | –
Cc1cc(C)nc(SCC(=O)c2ccc(Cl)cc2)n1 | -15.7% (inactive) | –
O=C(O)c1ccccc1C(=O)NC1=NN(c2ccccc2)CC1 | 3.73% (inactive) | –
Nc1ccccc1Sc1ccc(C(F)(F)F)cc1[N+](=O)[O-] | 3.1% (inactive) | –
COc1ccc2oc(C(=O)NCc3ccco3)c(C)c2c1 | 3.55% (inactive) | –
COc1cc(NC(=S)NCc2ccco2)c(OC)cc1Cl | – | 7.08 µM (active)
Cc1ccc(C)c(OCc2cc(C(=O)N3CCN(c4cnccn4)CC3)no2)c1 | 15.6% (inactive) | –

Structure (SMILES) | activity change, negative = inhibition | Potency
COCn1c(C(O)c2ccccc2)cc2ccccc21 (centres undefined) | 14.4% (inactive) | –
CC(=O)c1ccc(N2CCN(C(=O)CCNC(=O)Cn3ccc4ccccc4c3=O)CC2)cc1 | -9.01% (inactive) | –
Cc1cccc(C(=O)NCCCN(C)CCCNC(=O)c2cccc(C)c2)c1 | -5.29% (inactive) | –
S=C(NN=C1CCN(Cc2ccccc2)CC1)NC1CCCCC1 | – | 2.24 µM (active)
Cc1c(NC(=O)/C=C/C(=O)O)cccc1[N+](=O)[O-] | -4.11% (inactive) | –
Cc1nnc(NC(=O)CSc2nccn2-c2cccc(C)c2C)s1 | – | 10 µM (active)
CC1=CC(C)(C)N(C(=O)CSc2nnc(-c3ccccc3)o2)c2ccc(C)cc21 | 3.05% (inactive) | –
CC(C)[C@H](NC(=O)OCc1ccccc1)C(=O)OCc1ccccc1 | -28.3% (inactive) | –
Cc1nccn1CC(=O)N/N=C/c1ccc(O)c(O)c1 | -18% (inactive) | –
COCCN(C(=S)Nc1ccccc1OC)C1CCN(C(C)C)CC1 | -1.16% (inactive) | –
O=C(N/N=C/c1ccc(Br)o1)c1cncc(Br)c1 | – | 5.62 µM (active)
CCC1CCCCN1C(=O)CSc1nc2c(c(=O)n1C)SC(C)C2 (centres undefined) | 15.6% (inactive) | –
CN(C)c1ccc(/C=C/C(=O)c2ccc(O)cc2)cc1[N+](=O)[O-] | – | 1.41 µM (active)
COc1cccc(NC(=O)c2ccc(S(=O)(=O)N(C)C)cc2)c1 | 27.1% (inactive) | –
O=C(NCCc1c[nH]c2ccccc12)C1CCN(Cc2ccc(Br)cc2)CC1 | 65.5% (inactive) | –
O=C(C1CCCN(S(=O)(=O)c2ccccc2)C1)N1CCN(c2ccc(F)cc2)CC1 (centres undefined) | 16.8% (inactive) | –
CC(NCC(=O)Nc1cc(Cl)cc(Cl)c1)c1ccccc1 (centres undefined) | -2.11% (inactive) | –
O=S(=O)(ON(c1ccccc1)S(=O)(=O)c1ccccc1)c1ccccc1 | 26.8% (inactive) | –
Cc1ccc(C)c(C(=O)N2CCC(n3nccc3NC(=O)C3CC3)CC2)c1 | 4.12% (inactive) | –
CC(=O)NCCc1nc2cc(NC(=O)c3ccccc3)ccc2n1C | -25.2% (inactive) | –
CCOC(=O)c1ccc(NC(=O)CNC(=O)c2ccco2)cc1 | 0.921% (inactive) | –
